POLH inh = inhibitors of human DNA polymerase eta | recombinant Pol eta, fluorescent DNA replication assay | Potency, µM (titrated, usually from 114 µM), without a hit: top-dose activity change, negative = inhibition, hits mostly inhibitors | Q9Y253 | 390,000 compounds, 1.2% hits; also: % is scaled to controls: 0 for no effect and ±100 for the full control effect
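Pol eta (10 nM) was preincubated with compounds for 15 min at room temperature, after which fluorescent replication substrate (50 nM final) was added to start the reaction. Fluorescence was read kinetically at 0 and 10 min.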
POLB inh = DNA polymerase beta (human) inhibition; Pol beta primer extension/strand displacement, fluorescence kinetic; Potency, µM (titrated, usually from 114 µM), without a hit: at the highest dose activity change, negative = inhibition, actives largely listed as inhibitors; 340,000 compounds, 1.3% hits; AID 485314; also: % is scaled to controls: 0 for no effect and ±100 for the full control effect
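Kinetic readout of DNA synthesis with strand displacement by Pol beta. Compound and 10 nM enzyme sit 15 min at room temperature; 50 nM substrate starts the reaction, read immediately and at 10 min.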
FEN1 inhibitor = blocks human flap endonuclease 1. 390,000 compounds, 0.35% hits. Recombinant FEN1 flap cleavage, fluorescence, 15 min. Potency, µM (titrated, usually from 114 µM), without a hit: at the highest dose activity change, negative = inhibition, usual class: inhibitors; also: % is scaled to controls: 0 for no effect and ±100 for the full control effect; nearly all actives have a fitted effect of over 65% in size
Target sequence (P39748 whole entry, looked up): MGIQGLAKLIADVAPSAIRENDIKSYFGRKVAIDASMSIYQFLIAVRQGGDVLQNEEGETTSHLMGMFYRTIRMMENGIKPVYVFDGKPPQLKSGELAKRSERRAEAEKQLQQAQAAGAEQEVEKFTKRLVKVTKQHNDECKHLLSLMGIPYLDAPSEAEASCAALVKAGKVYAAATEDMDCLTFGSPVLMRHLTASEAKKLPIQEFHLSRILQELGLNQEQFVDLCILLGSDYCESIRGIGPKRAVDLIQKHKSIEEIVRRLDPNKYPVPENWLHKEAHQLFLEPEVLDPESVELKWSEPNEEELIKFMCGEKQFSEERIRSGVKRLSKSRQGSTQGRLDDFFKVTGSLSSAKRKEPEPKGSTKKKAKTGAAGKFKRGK
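FEN1 at 10 nM preincubated with compounds 15 min at room temperature, then flap DNA substrate added at 50 nM final. Signal read at 0 and 15 min; concentration-response fitted with four-parameter Hill equation.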
Pol kappa inh = DNA polymerase kappa (human) inhibition | purified Pol kappa, fluorescent DNA synthesis assay, 10 min | Potency, µM (series often up to 107 µM), for inactives: at the highest dose activity, negative = inhibition, most hits filed as inhibitors | Q9UBT6 | 400,000 compounds, 0.53% hits | AID 588579; also: % is scaled to controls: 0 for no effect and ±100 for the full control effect
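10 nM Pol kappa preincubated 15 min at room temperature with compounds, then reaction started with substrate at 50 nM final. Fluorescence read kinetically at 0 and 10 min; buffer-only wells served as negative control.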
POLI inh = blocks human DNA polymerase iota activity; Q9UNA4; Pol iota fluorescent replication assay, 10 min; Potency, µM (highest dose often 115 µM), for inactives: at the highest dose activity, negative = inhibition, most hits filed as inhibitors; 390,000 compounds, 1% hits
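Fluorescent replication assay read twice, at 0 min and 10 min after adding 50 nM (final) substrate. Enzyme (10 nM) and compounds were first incubated 15 min at room temperature; enzyme-free buffer wells were negative controls.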
WRN helicase inh = blocks human WRN helicase; Q14191; 360,000 compounds, 0.46% hits; Potency, µM (titrated, usually from 114 µM), for inactives: at the highest dose activity change, negative = inhibition, hits mostly inhibitors; WRN helicase unwinding, fluorescent forked duplex, kinetic; also: % is scaled to controls: 0 for no effect and ±100 for the full control effect; nearly all actives have a fitted effect of over 55% in size
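Kinetic red-fluorescence monitoring (525/598 nm) tracks WRN helicase activity after 100 nM fluorophore-quencher forked duplex and 2 mM ATP are added to 20 nM enzyme pretreated 15 min at room temperature with compound.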
TbPGK inh = blocks T. brucei phosphoglycerate kinase; shares compounds with Pol kappa inh; TbPGK coupled GAPDH assay, Kinase-Glo luminescence; Potency, µM (series often up to 57.5 µM), for the others: top-dose activity change, negative = inhibition, hits mostly inhibitors; 500 compounds, 79% hits; also: % is scaled to controls: 0 for no effect and ±100 for the full control effect; nearly all actives have a fitted effect of over 65% in size
Pol iota confirm = Confirm cherry-picked inhibitors of human polymerase iota; shares compounds with Pol kappa inh; Potency, µM, usual class: inhibitors; 1,500 compounds, 77% hits; Pol iota primer extension, TAMRA/BHQ fluorescence
An asterisk follows results filed as active; ? = inconclusive; . = no result given; [ ] = another dose, or the depositor's remark. Compounds with a hit are over-represented: about 2.4% of the library has one in this group of screens. Calls follow the shape of the dose curve; as a rule, active = well fitted curve in the direction sought with a large enough effect; inconclusive = small, poorly fitted or top-dose-only effect, or another doubt; inactive = no such curve, though single readings can be large; an effect the other way counts as inactive or inconclusive. Potency is read from the fitted curve at half-maximal effect.

SMILES	POLH inh	POLB inh	FEN1 inhibitor	Pol kappa inh	POLI inh	WRN helicase inh	TbPGK inh	others
O=[N+]([O-])c1ccc(Nc2ccccc2)c2nonc12	-14%	5%	-17%	4%	10%	-12%	.
Cn1c(SCc2ccc(Cl)cc2)nnc1-c1ccc(NC(=O)CCc2ccccc2)cc1	.	.	0%	-6%	19%	.	.
O=C(CNc1ccc2ccccc2c1)N/N=C/C=C/c1cccc([N+](=O)[O-])c1	16µM*	?	-15%	-10%	?	-11%[11.6 µM]	.	Pol iota confirm=75*
COc1ccccc1-c1nnc(SC/C(O)=C(\C#N)c2nc3ccccc3[nH]2)n1C1CCCCC1	?	-26%	-9%	-6%	10%	-23%	.
O=C(O)c1ccc2c(c1)[C@@H]1C=CC[C@@H]1[C@H](c1ccccn1)N2	6.3µM*	.	32µM*	10µM*	3.5µM*	35µM*	16µM*
O=C(CN1C(=O)/C(=C\c2ccco2)SC1=S)Nc1ccc(O)cc1C(=O)O	8.9µM*	0.4µM*	-6%	-6%	?	50µM*	26µM*
CCCCCOC(=O)c1ccccc1C(=O)O	-15%	23%	-5%	3%	7%	-14%	.
COc1ccc(OC)c(-c2nnc3n2N=C(c2ccc(OC)c(OCC4CC4)c2)CS3)c1	6%	.	-10%	?	-5%	.	.
O=c1cc(O)c2c([nH]1)CCC2	.	.	10%	-11%	10%	.	.
COC(=O)c1ccccc1NC(=O)c1cc2ccccn2n1	-11%	?	-8%	7%	18%	.	.
COC(=O)c1ccc(COc2ccc3ccc(=O)oc3c2)o1	-13%	-3%	-4%	4%	8%	-5%	.
O=S(=O)(c1ccccc1)N1CCN(c2nc(-c3ccc(F)cc3)nc3cc(Cl)ccc23)CC1	.	.	-5%	7%	13%	.	.
C=C1NN(Cc2ccccc2)C(=O)N1c1ccc(OCc2ccccc2)cc1	.	.	1%	1%	0%	.	.
COc1cccc(C(=O)Nc2nc(-c3nnn(-c4cccc(Cl)c4C)c3C)ns2)c1	-6%	-1%	-12%	-9%	-4%	.	.
CSc1nc(NCc2ccco2)c2sc3nc(C(C)C)c4c(c3c2n1)CC(C)(C)OC4	-14%	15%	-6%	-16%	-4%	6%	.
CCOC(=O)c1cc2c(=O)n3ccccc3nc2n(CCCOC)c1=NC(=O)c1cc2ccccc2o1	-20%	-15%	-5%	-3%	32%	.	.
COc1ccc(CCNC(=O)CCn2c(=O)c3ccccc3n(Cc3ccccc3F)c2=O)cc1OC	-8%	-2%	19%	-19%	13%	.	.
OCC1=C[C@@H](O)[C@@H]2C=CO[C@@H](OC3O[C@H](CO)[C@@H](O)[C@H](O)[C@H]3O)[C@H]12 (stereo partly specified)	.	.	.	18%[60.1 µM]	.	.	.
Cc1ccc(OCC(=O)N(C)CC(=O)NCc2ccco2)c(Br)c1	14µM*	.	5%	79µM*	?	?	21µM*
COc1ccc(NS(=O)(=O)c2cccc(C(=O)NN=Cc3ccc(OC)cc3OC)c2)cc1	-27%	.	-3%	-16%	5%	-17%	.
Cc1ccc(NC(=O)c2sccc2C)nc1	-8%	9%	0%	3%	9%	12%	13µM*
COc1ccc(-n2nc(C(=O)Nc3ccc(OC)c(OC)c3)c3c4ccccc4n(C)c3c2=O)cc1	?	-22%	-5%	-10%	?	-21%[11.6 µM]	.	Pol iota confirm=4.7*
COc1ccc(C2=CC3=C(Br)C(=O)C(C)(OC(=O)C4CCCC4)C(=O)C3=CO2)cc1 (stereo unspecified)	45µM*	35µM*	?	79µM*	40µM*	?	9.2µM*
CCOc1ccc(/C=C2\SC(=S)N(CCC(=O)Nc3cccc(C(=O)O)c3)C2=O)cc1	45µM*	-3%	-30%	-13%	?	-16%[57.1 µM]	.	Pol iota confirm=75*
CCN1CCN(Cc2ccc(NC(=O)c3ccc(C)c(NC(=O)N4CCNC4=O)c3)cc2C(F)(F)F)CC1	?	25%	3%	-2%	?	0%	26µM*
SMILES	POLH inh	POLB inh	FEN1 inhibitor	Pol kappa inh	POLI inh	WRN helicase inh	TbPGK inh	others
Cn1c(N=Nc2ccccc2)nc2ccccc21	-6%	-29%	-14%	-9%	14%	-12%	13µM*
O=C(Nc1ccc(N2CCOCC2)c(S(=O)(=O)Nc2ccc(Cl)cc2)c1)c1cnccn1	?	-1%	3%	-5%	11%	6%	.
Cc1ccc(-c2nc(-c3ccccn3)no2)cc1	-7%	10%	-8%	-6%	7%	-1%	15µM*
Cc1cc(NC(=O)c2cncc(Br)c2)ccc1NC(=O)c1cc2ccccc2o1	50µM*	?	0%	-12%	?	-11%[11.6 µM]	.	Pol iota confirm=?
O=C(CCO)c1ccc(O)cc1	3.5µM*	?	22µM*	8.9µM*	5µM*	28µM*	1.6µM*
CCOC(=O)c1ccc(N2C(=O)c3n[nH]c(-c4ccco4)c3C2c2ccc(OCC)cc2)cc1 (stereo unspecified)	-19%	?	?	-14%	-27%	.	.
CCOC(=O)C1(Cc2cccc(F)c2)CCN(C(=O)C2CCOCC2)CC1	-21%	9%	6%	6%	42%	0%	.
COC(=O)c1ccc(CSc2ccc3nnc(-c4ccc(F)cc4)n3n2)o1	-3%	0%	-6%	-3%	-4%	10%	.
COc1ccc(OCC(=O)Nc2cccc(-c3nc4ccccc4o3)c2)cc1	-7%	?	3%	1%	?	-5%	.
c1ccc(-c2cn3c(n2)-c2ccccc2C3)cc1	?	-1%	0%	5%	15%	4%	15µM*
O=C(Cn1cc(C(=O)c2ccncc2)c(=O)c2cc(F)ccc21)Nc1ccc(Cl)cc1	13%	2%	0%	-11%[60.1 µM]	0%	.	.
Cn1c(SCC(=O)c2ccc3c(c2)Cc2ccccc2-3)nnc1-c1ccccc1	8.9µM*	?	-6%	-6%	?	?	.	Pol iota confirm=42*
CC(=O)c1ccc(-c2ccc(/C=C(/Sc3n[nH]c(C)n3)C(=O)O)o2)cc1	40µM*	?	50µM*	?	?	-11%	.	Pol iota confirm=47*
Cc1sc2nc3c(SC(C)C(=O)O)cc(C(=O)c4ccccc4O)cn3c(=O)c2c1C (stereo unspecified)	?	?	-28%	-25%	?	?	.
